Experimental data: PubChem BioAssay (Tox21)
Values without a mark were called inactive. Activity calls are given as the source filed them. The call rests on the fitted dose curve; in most records, active means well fitted curve in the direction sought with a large enough effect in the repeat runs; inconclusive means weak or mixed curves; inactive means flat fitted curve, though single readings scatter.

Assay: qHTS assay to test for compound auto fluorescence at 535 nm (green) in HepG2 cells (AID 720675)
Settings: green autofluorescence 485/535 nm, 1 h; series mostly up to 91.3 µM; fluorescence, % of fluorescein control: at the top concentration
On the % scale 0 is the no-effect control and ±100 the full control effect.

| SMILES | fluorescence, % of fluorescein control | outcome |
| --- | --- | --- |
| C=C(C)C(=O)OCCC(F)(F)C(F)(F)C(F)(F)C(F)(F)C(F)(F)C(F)(F)F | 0% |  |
| CC1CCc2nccnc21 (centres undefined) | -0.0751% |  |
| O=C(C(=O)c1ccco1)c1ccco1 | -0.021% |  |
| CC1C(C)(C)C2=C(C(=O)CCC2)C1(C)C (centres undefined) | -0.0714% |  |
| Cc1cccc2sc(N)nc12 | -0.0715% [at 95.7 µM] |  |
| O=c1[nH][nH]c(=O)c2cc([N+](=O)[O-])ccc12 | -0.0093% [at 95.7 µM] |  |
| CCCCCCOC(=O)CCCCC | -0.0009% |  |
| O=NN(CCCl)C(=O)NCCCl | -0.0057% [at 46 µM] |  |
| O=S(=O)(O)CO | 0.0062% |  |
| CC(C)(O)c1coc(S(=O)(=O)NC(=O)Nc2c3c(cc4c2CCC4)CCC3)c1 | 0.0041% |  |
| Nc1ccn([C@H]2CS[C@@H](CO)O2)c(=O)n1 |  | inactive |
| Nc1ccc(S(=O)(=O)NCc2ccccc2)cc1 | -0.0828% [at 46 µM] |  |
| Nc1ccc(N=Nc2ccc(N)cc2)cc1 | 0.0113% [at 46 µM] |  |
| O=c1[nH]c2cc(C(F)(F)F)c(N3CCOCC3)cc2n(CP(=O)(O)O)c1=O | -0.0915% [at 46 µM] |  |
| CC(O)Cn1cnc2c1c(=O)n(C)c(=O)n2C (centres undefined) | 0.0515% [at 18.6 µM] |  |
| CCN(CC)CCOC(=O)C(c1ccccc1)c1ccccc1 | 0.0169% [at 46 µM] |  |
| O=C(O)CN1C(=O)c2cccc3cccc(c23)C1=O | -0.0886% [at 46 µM] |  |
| CC(C)COC(=O)COc1cc(Cl)c(Cl)cc1Cl | 0.0222% |  |
| C[C@H](CS)C(=O)N1CCC[C@H]1C(=O)O | 0.0108% [at 46 µM] |  |
| CCCCCCC(CO)CCCC (centres undefined) | -0.0221% |  |
| CC(=O)OC(C)C[N+](C)(C)C (centres undefined) | 0.0253% [at 18.6 µM] |  |
| CN=C(N)NC(=O)Nc1c(C)cccc1C | -0.112% [at 46 µM] |  |
| CSSc1ccoc1C | 0.0571% |  |
| CCCCCCCC(=O)OCCCCCC | -0.0412% |  |
